Bioassay records: PubChem BioAssay, National Center for Advancing Translational Sciences (NCATS)
A selection: hits, their analogues and other compounds. The true share with any hit is near 6.1%.
RORg inh: qHTS for inhibitors of ROR gamma transcriptional activity | Potency, µM (top dose mostly 53.6 µM), inactives show at the top dose activity change, negative = inhibition, hits mostly inhibitors | Drosophila S2 Gal4-RORgamma UAS-luciferase reporter, 20 h | hit rate 5.4% among 310,000 | Nuclear receptor ROR-gamma (Mus musculus), P51450; note: % is set by controls: 0 for no effect and ±100 for the full control effect; nearly all actives have a fitted effect of over 60% in size
Target sequence (P51450 whole entry, looked up, the tested form may be a part): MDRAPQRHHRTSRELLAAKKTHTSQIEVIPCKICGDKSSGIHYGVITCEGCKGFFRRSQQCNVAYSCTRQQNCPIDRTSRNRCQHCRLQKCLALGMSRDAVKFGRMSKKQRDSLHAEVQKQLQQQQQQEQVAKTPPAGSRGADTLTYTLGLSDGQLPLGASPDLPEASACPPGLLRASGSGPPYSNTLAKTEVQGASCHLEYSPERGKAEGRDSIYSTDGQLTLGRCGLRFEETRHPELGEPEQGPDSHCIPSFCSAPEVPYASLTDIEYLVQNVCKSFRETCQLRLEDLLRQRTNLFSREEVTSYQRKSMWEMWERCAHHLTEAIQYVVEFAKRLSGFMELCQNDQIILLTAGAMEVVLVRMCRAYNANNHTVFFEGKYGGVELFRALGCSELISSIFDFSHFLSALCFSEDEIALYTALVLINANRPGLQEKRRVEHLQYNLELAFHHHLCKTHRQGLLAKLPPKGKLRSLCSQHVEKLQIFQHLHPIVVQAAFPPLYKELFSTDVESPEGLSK
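Luminescence from a UAS-regulated Photinus luciferase reporter in stably transfected Drosophila Schneider cells is measured; decreased signal marks ROR gamma inhibition. Fusion expression is induced by 700 uM copper sulfate for 20 hr.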
Gal4-VP16 FLuc: VP16 counterscreen qHTS for inhibitors of ROR gamma transcriptional activity | Drosophila S2 Gal4-VP16 UAS-luciferase, luminescence, 20 h | Potency, µM (titrated, usually from 53.6 µM), for inactives: top-dose activity, negative = inhibition, hits mostly inhibitors | hit rate 3.5% among 310,000;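 note: Gal4-VP16 expression switched on by copper sulfate through the metallothionein promoter; % is set by controls: 0 for no effect and ±100 for the full control effect; nearly all actives have a fitted effect of over 50% in size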
ATXN2 expr inh: Primary qHTS for Inhibitors of ATXN expression. HEK-293 ATXN2-luciferase reporter, luminescence, 24 h. Potency, µM (doses to about 57 µM), without a hit: top-dose activity change, negative = inhibition, actives largely listed as inhibitors. hit rate 0.72% among 360,000; note: % is set by controls: 0 for no effect and ±100 for the full control effect; nearly all actives have a fitted effect of over 55% in size
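qHTS (up to 57 uM final) was run with 24 h compound exposure of reporter cells at 37 °C. Each well was multiplexed: SteadyGlo luminescence measured ATXN2-luciferase expression after a fluorogenic Gly-Phe-AFC viability readout (25 uM final).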
ATXN viability: Viability Counterscreen for Primary qHTS for Inhibitors of ATXN expression | S2 cells (HEK-293 line with an ATXN2-luciferase reporter) viability, CellTiter-Fluor protease fluorescence, 24 h | Potency, µM (titrated, usually from 56.7 µM), hits mostly cytotoxic | hit rate 0.49% among 400,000 | AID 651635, 2014; note: nearly all actives have a fitted effect of over 40% in size
TGFb SMAD3 inh: qHTS for Inhibitors of TGF-b; HepG2 CAGA-GFP TGF-b/SMAD3 reporter, GFP fluorescence, 18 h; TGF-beta stimulated, 500 pg/mL final; Potency, µM (top dose mostly 46.1 µM), inactives show at the highest dose activity, negative = inhibition, usual class: inhibitors; hit rate 1.2% among 410,000; AID 588855, 2011; note: % is set by controls: 0 for no effect and ±100 for the full control effect; nearly all actives have a fitted effect of over 65% in size
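HEPG2 CAGA-GFP, 1000 cells/well; 2 h settle, 37 C; cpd via pin tool; TGF-b 500 pg/mL final; 18 h, 37 C; GFP imaging ex488/em500-530; %Activity normalised to -TGF-b and +DMSO controls; CRC fit, curve class.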
HepG2 tox: qHTS for Inhibitors of TGF-b: Cytotox Counterscreen. Potency, µM (series often up to 46.1 µM), for inactives: at the top dose activity change, negative = cytotoxicity, actives largely listed as cytotoxic. hit rate 0.76% among 410,000. HepG2 CAGA-GFP viability, ATP luminescence, 18 h
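HepG2 CAGA-GFP cells (1000/well, DMEM with 1% FBS) received compound, then TGF-beta at 500 pg/mL final, and were incubated 18 hours at 37 degrees C. Viability was read by CellTiter-Glo luminescence. Media-only wells were set as complete cell-killing and DMSO as no toxicity.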
Active calls of the source: *; i = inactive; ? = inconclusive; · = not tested or not shown; ! = not confirmed by another sample; [ ] = remark or other dose. Calls come from the whole dose curve; as a rule, active = well fitted curve in the direction sought with a large enough effect; inconclusive = small, poorly fitted or top-dose-only effect, or another doubt; inactive = no such curve, though single readings can be large; an effect the other way counts as inactive or inconclusive. Potency is the fitted concentration of half-maximal effect.

SMILES	RORg inh	Gal4-VP16 FLuc	ATXN2 expr inh	ATXN viability	TGFb SMAD3 inh	HepG2 tox
N/C(=N\OC(=O)c1ccccc1Cl)c1ccc(Cl)cc1	?	-24.5%	111.2%	i	9.3%	-18.9%
S=c1[nH]nc(-c2ccccn2)n1/N=C/c1ccco1	-24.2%	-0.5%	-9.2%	i	4.1%	-30.2%
CN1CCN(c2ncc(-c3cc(Cl)cc(Cl)c3Cl)c(N)n2)CC1	·	·	5.0%	·	·	·
COC(=O)c1ccc(NC(=O)CSc2nc(C)cc(C)c2C(=O)Nc2ccccc2)cc1	·	·	-2.6%	i	-1.5%	1.3%
COc1cccc(C2=Nn3c(nnc3-c3ccccc3C)SC2)c1	?	15.8µM*	·	·	·	·
CS(=O)(=O)c1ccc(-c2cccc3c2OC(CNC(=O)c2cc(C4CC4)[nH]n2)C3)cc1 (stereo not given)	·	·	·	i	·	·
O=C(CCN1CCOCC1)N/N=C/c1cc([N+](=O)[O-])ccc1OC(F)F	-1.1%	-14.0%	1.6%	i	8.2%	4.9%
N#Cc1ccccc1NC(=S)NC(=O)c1cccnc1	·	·	-7.7%	?	-8.7%	-2.5%
COc1ccc(-n2c(=S)[nH]c3cc(C(=O)NCc4ccccc4)ccc3c2=O)c(OC)c1	20µM*	?	0.7%	i	-4.2%	2.2%
CCn1c(NC(=O)c2cccs2)nc2ccccc21	0.708µM*	1.12µM*	16.6%	i	-20.0%	-14.0%
CC(O)CNCCNCc1c(OCc2ccccc2)ccc2ccccc12 (stereo not given)	?	22.4µM*	25.1µM*	?	11.2µM*	-93.1%
O=C1NC(Cc2ccc(O)cc2)c2nc3ccc(Br)cc3c(=O)n2-c2cc3ccccc3cc21 (stereo not given)	·	·	?	?	12.6µM*	-35.6%
CCCS(=O)(=O)c1c(S(=O)(=O)CCC)c2c(C)cccn2c1C(=O)N/N=C/c1cc(O)cc(O)c1	?	-2.8%	7.94µM*	i	-15.4%	-11.6%
COc1ccc(NC(=O)NNC(=O)C(C)Oc2ccc(C(C)C)cc2)c(OC)c1 (stereo not given)	20µM*	?	-3.5%	i	?	-17.6%
O=C(N/N=C/c1ccccc1Cl)c1n[nH]c2c1CCCC2	2.82µM*	?	·	i	4.5%	-32.6%
CCOc1ccc(-c2cn3ccccc3n2)cc1	6.31µM*	?	·	i	-15.4%	-54.8%
Cc1cc(N2CCOCC2)nc2ccc(NC(=S)N3CCN(c4ccccc4)CC3)cc12	?	7.6%	-6.1%	i	-7.7%	-1.1%
Cc1cccc(NC(=O)CN(c2ccc(F)cc2)S(C)(=O)=O)c1	5.62µM*	5.01µM*	·	i	-1.6%	-0.8%
COc1ccc(-c2nnc(SCC(=O)Oc3cccc(C)c3C)o2)cc1	·	·	·	·	1.9%	14.1%
CCOc1ccc(CNC(=O)c2ccc(Sc3ccc(Cl)cc3)c(NC(C)=O)c2)cc1OC	?	-12.1%	-14.0%	?	11.2µM*!	-33.0%
c1ccc(-c2nc(-c3ccncc3)n[nH]2)nc1	5.01µM*	12.6µM*	10.2%	i	-20.0%	-60.1%
CCCCNc1nc(C)nc2c1nc(-c1ccccc1)n2CC(C)(C)CN(C)C	-38.8%	0.5%	·	·	·	·
Cc1ncc2c(c1CNC(=O)c1ccc3c(c1)OCO3)CCN(C(=O)c1ccc3ccccc3c1)C2	·	·	·	i	·	·
O=C(CCn1ccc2cc(S(=O)(=O)N3CCCC3)ccc21)NCc1ccccc1Br	·	·	-10.7%	i	-5.8%	-3.4%
Cc1ccc(/C(=N/Nc2nc3ccccc3s2)C2=C(O)c3ccccc3C2=O)cc1	4.47µM*	?	-16.3%	·	-5.7%	3.9%
SMILES	RORg inh	Gal4-VP16 FLuc	ATXN2 expr inh	ATXN viability	TGFb SMAD3 inh	HepG2 tox
C=CCn1c(-c2cc(OC)cc(OC)c2)n[nH]c1=S	?	?	-2.8%	i	-5.5%	5.6%
CC1=NN(c2ccccc2)C(=O)C1C(=O)c1ccc(Cl)cc1 (stereo not given)	11.2µM*	?	?	?	-20.5%	-18.6%
CCCCCCC(=O)N(O)C1CC(=O)N(c2ccc(C)cc2)C1=O (stereo not given)	11.2µM*	?	·	·	12.9%	-67.4%
COc1ccc2c(c1)oc(=O)c1cc(OC)ccc12	-0.5%	-16.4%	10.9%	i	-0.3%	-0.3%
O=C(CSc1nc(=O)n(Cc2ccco2)c2c1CCC2)NCc1ccc(F)cc1	·	·	-13.4%	?	-27.7%	-21.6%
O=C1NC[C@H](Cc2ccccc2)N(C[C@H]2CCCN2C[C@H](Cc2ccccc2)N2C[C@H](Cc3ccccc3)N(CCc3ccccc3)C(=O)C2=O)C1=O	·	·	?	17.8µM*	?	-34.4%
Oc1c(C(c2ccc(Cl)cc2)N2CCOCC2)sc2nc(-c3ccco3)nn12 (stereo not given)	·	·	-23.0%	i	-29.4%	-37.9%
O=C(Cc1ccc(S(=O)(=O)N2CCOCC2)s1)Nc1cc(C(F)(F)F)cc(C(F)(F)F)c1	·	·	?	?	17.8µM*	-82.9%
Cc1cc(C)cc(C(=O)NC(=S)Nc2cccnc2)c1	10µM*	?	16.6%	i	-8.0%	2.3%
O=C(NCC1CCN(Cc2cccc(Cl)c2)CC1)Nc1ccc(F)c(Cl)c1	·	·	?	22.4µM*	22.4µM*	-112.8%
CC1CCc2nc(NC(=O)c3ccco3)sc2C1 (stereo not given)	2.51µM*	3.98µM*	11.2µM*	i	-2.4%	-40.5%
N#Cc1c(NC(=O)c2ccccc2)sc2c1CCC2	-14.9%	0.9%	24.9%	i	0.2%	-22.4%
Cc1ncc2c(c1CNS(=O)(=O)N(C)C)CCN(C(=O)c1[nH]c3ccc(Cl)cc3c1C)C2	·	·	·	i	·	·
CCN(C(=O)Cn1c(=O)oc2cc(S(=O)(=O)N3CCCCC3)ccc21)c1ccccc1	·	·	0.7%	i	11.8%	0.1%
CCC(Cn1nnc2ccccc2c1=O)NC(=O)Nc1cccc(C)c1C (stereo not given)	·	·	·	·	0.0%	0.4%
O=C(Nc1ccccc1SC(=O)c1ccccc1)c1ccccc1	·	·	·	?	-23.3%	-31.3%
CCOC(=O)C1CCN(c2ncnc3c2cnn3-c2ccccc2)CC1	-78.8%	-10.3%	9.3%	?	-10.4%	-12.0%
N#C/C(=C1\SCC(c2ccccc2Cl)S1)n1ccnc1 (stereo not given)	·	·	-3.8%	i	·	·
c1ccc(CSc2ncnc3sccc23)cc1	?	29.4%	16.8%	i	-19.5%	-15.8%
CCCCNC(=O)Nc1nnc(-c2ccccc2)o1	3.98µM*	5.62µM*	10.0%	i	7.2%	1.4%
Cc1ccc(Nc2c(-c3c[nH]c4ccccc34)nc3ccccn23)cc1	·	·	?	?	-11.0%	-45.2%
Cc1nc2cc(-c3ccccc3)nn2c(C)c1CCC(=O)NCc1cccc(Cl)c1	·	·	-3.8%	i	?	-26.1%
